Experimental data: PubChem BioAssay (NCATS)
Records with an inconclusive call do not appear. A call without a number means that no potency is given here. Unmarked numbers belong to inactive results. The source made the active and inactive calls. The call rests on the fitted dose curve; in most records, active means well fitted curve in the direction sought with a large enough effect; inconclusive means small, poorly fitted or top-dose-only effect, or another doubt; inactive means no such curve, though single readings can be large; an effect the other way counts as inactive or inconclusive.

Key:
[1] = qHTS of pediatric cancer cell lines to identify multiple opportunities for drug repurposing: Confirmatory screen for BT-37 cells (AID 1347117); further: potency means the concentration at half of the fitted maximal effect;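 further: viability measured after 48 h of compound exposure; nearly all actives have a fitted effect of over 55% in size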
Method in brief: (§1)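 Cells (500-1,000/well) rested 5 h, then received compounds for 48 h; metabolically active cells were measured by CellTiter-Glo luminescence. Final concentrations spanned up to 46 µM (MIPE, 11-point) or 0.59 nM-46 µM (NPC, 8-point) in primary screens, 11-point in follow-ups.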

[2] = qHTS of pediatric cancer cell lines to identify multiple opportunities for drug repurposing: Confirmatory screen for TC32 cells (AID 1347118);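 further: cells exposed to compound for 48 h before the read; nearly all actives have a fitted effect of over 65% in size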; further: potency means the concentration at half of the fitted maximal effect
Method in brief: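 Luminescent CellTiter-Glo read-out of metabolically active TC32 cells after 48 h compound exposure. Primary: MIPE 11-point, 0.78 nM–46 µM; NPC 8-point, 0.59 nM–46 µM. Confirmatory: 11-point dilutions.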

[3] = qHTS of pediatric cancer cell lines to identify multiple opportunities for drug repurposing: Confirmatory screen for MG 63 (6-TG R) cells (AID 1347119); further: nearly all actives have a fitted effect of over 55% in size; further: potency means the concentration at half of the fitted maximal effect
Method in brief: as §1

[4] = qHTS of pediatric cancer cell lines to identify multiple opportunities for drug repurposing: Confirmatory screen for control Hh wild type fibroblast cells (AID 1347121); further: nearly all actives have a fitted effect of over 70% in size
Method in brief: as §1

[5] = qHTS of pediatric cancer cell lines to identify multiple opportunities for drug repurposing: Confirmatory screen for U-2 OS cells (AID 1347122); details: outcome: dose series up to 45.9 µM; further: nearly all actives have a fitted effect of over 65% in size
Method in brief: as §1

[6] = qHTS of pediatric cancer cell lines to identify multiple opportunities for drug repurposing: Confirmatory screen for Rh41 cells (AID 1347123); further: nearly all actives have a fitted effect of over 60% in size
Method in brief: as §1

[7] = qHTS of pediatric cancer cell lines to identify multiple opportunities for drug repurposing: Confirmatory screen for RD cells (AID 1347124);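 further: cells exposed to compound for 48 h before viability readout; nearly all actives have a fitted effect of over 65% in size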; further: potency means the concentration at half of the fitted maximal effect
Method in brief: as §1

[8] = qHTS of pediatric cancer cell lines to identify multiple opportunities for drug repurposing: Confirmatory screen for Saos-2 cells (AID 1347127); further: nearly all actives have a fitted effect of over 60% in size
Method in brief: as §1

[9] = qHTS of pediatric cancer cell lines to identify multiple opportunities for drug repurposing: Confirmatory screen for Rh18 cells (AID 1347125); further: nearly all actives have a fitted effect of over 55% in size
Method in brief: as §1

[10] = qHTS of pediatric cancer cell lines to identify multiple opportunities for drug repurposing: Confirmatory screen for Rh30 cells (AID 1347126); further: nearly all actives have a fitted effect of over 55% in size
From the text: Drug repurposing or repositioning has been offered as a strategy for drug development in oncology programs. This approach has special potential for childhood cancers and other rare or orphan diseases, where the expected return on new drug development has been a disincentive to pharmaceuticals.
In this project we exploit the poly-pharmacology of drugs to discover new indications via phenotypic screening of a panel of 19 well-characterized cell lines derived from solid tumors seen in children and adolescents. The goal is to identify approved drugs with previously unrecognized anticancer properties that has the potential to reveal new mechanisms and biological processes involved in carcinogenesis or drug resistance. We employed a titration-based paradigm (quantitative high-throughput screening or qHTS), where all compounds were tested at multiple concentrations for their effect on cell viability. Concentration-response curves (CRCs) were derived directly from the primary screen, and both potency and efficacy values were used to identify compounds with robust bioactivity profiles. We screened the NIH Chemical Genomics Center (NCGC) Pharmaceutical Collection (NPC) and Mechanism Interrogation Plate (MIPE) small molecule collections of approved and investigational compounds against these cell lines; and measured metabolically active cells after 48 hours of compound treatment as a proxy for cell viability.
Assay Submitter: Nathalia J. Martinez, National Center for Advancing Translational Sciences, National Institutes of Health, Rockville, MD, USA; email: natalia.martinez@nih.gov
[1] Shen, M et al. Quantitative high-throughput phenotypic screening of pediatric cancer cell lines identifies multiple opportunities for drug repurposing. Oncotarget 2017 Dec 19;9(4):4758-4772. PMID 29435139.
The cells were obtained from University of North Carolina (UNC), Pediatric Preclinical Testing Program (PPT), and Coriell Institute (CI).
qHTS cell viability assay:
Cells were assayed in growth media at a density of 500-1,000 cells/well. Five microliters of cells were dispensed into 1,536-well, white, solid-bottom, TC-treated plates (Greiner Bio One) using a multidrop dispenser and incubated at 37 degrees C, 5% CO2, under a humidified atmosphere for 5 hours. Twenty-three nanoliters of compounds and controls (neutral control DMSO or positive control bortezomib at final concentration of 2.3 µM) were subsequently transferred by Kalypsys pintool. For primary screens, the MIPE collection was tested at 11-point dilutions (final concentrations range from 0.78 nM to 46 µM) and the NPC collection at 8-point dilutions (final concentrations range from 0.59 nM to 46 µM). Compounds tested in follow-up screens were assayed at 11-point dilutions. Cells were incubated for 48 hours, followed by addition of 3 µL of CellTiter-Glo (Promega). After a 15 min incubation at room temperature, samples were analyzed for luminescence intensity using a ViewLux High-throughput CCD imager equipped with clear filters.

O=C(O)CN1C(=O)c2cccc3cccc(c23)C1=O
Potency [1]: 18.5 µM (active)
Potency [2]: 3.29 µM (active)
Potency [3]: 20.8 µM (active)
outcome [4]: inactive
outcome [5]: inactive
outcome [6]: inactive
Potency [7]: 3.69 µM (active)
outcome [8]: inactive

O=C1N=C(O)CN1/N=C/c1ccc(-c2ccc([N+](=O)[O-])cc2)o1
Potency [1]: inactive
Potency [2]: inactive
Potency [3]: inactive
outcome [4]: inactive
outcome [5]: inactive
Potency [7]: inactive
outcome [9]: inactive
outcome [10]: inactive
outcome [8]: inactive

CCN(CC)CCNC(=O)c1cc(Cl)c(N)cc1OC
Potency [1]: inactive
Potency [3]: inactive
outcome [4]: inactive
outcome [5]: inactive
outcome [6]: inactive
Potency [7]: inactive
outcome [9]: inactive
outcome [10]: inactive
outcome [8]: inactive

C[C@@H]1C[C@H]2[C@@H]3C[C@H](F)C4=CC(=O)C=C[C@]4(C)[C@@]3(F)[C@@H](O)C[C@]2(C)[C@@]1(O)C(=O)CO
Potency [1]: inactive
Potency [2]: 23.3 µM (active)
Potency [3]: inactive
outcome [4]: inactive
outcome [5]: inactive
outcome [6]: inactive
Potency [7]: inactive
outcome [9]: inactive

CCCCC/C(C=O)=C\c1ccccc1
Potency [1]: 14.7 µM (active)
Potency [2]: 6.57 µM (active)
Potency [3]: inactive
outcome [4]: inactive
outcome [5]: inactive
Potency [7]: inactive

Cc1ccc2nc(N)[nH]c(=O)c2c1Sc1ccncc1
Potency [2]: 3.29 µM (active)
outcome [5]: inactive
Potency [7]: inactive
outcome [9]: inactive
outcome [10]: inactive

O=c1cc[nH]c(=S)[nH]1
Potency [1]: inactive
Potency [2]: 9.27 µM (active)
Potency [3]: inactive
outcome [5]: inactive
outcome [6]: inactive
Potency [7]: inactive
outcome [9]: inactive
outcome [10]: inactive
outcome [8]: inactive

C[C@](N)(Cc1ccc(O)cc1)C(=O)O
activity change, negative = cytotoxic [1]: -10.9% [at 5.01 µM]
Potency [2]: inactive
activity change, negative = cytotoxicity [3]: 15.9% [at 5.01 µM]
activity, negative = cytotoxic [4]: -2.45% [at 5.01 µM]
activity change, negative = cytotoxicity [5]: 3.67% [at 5.01 µM]
activity change, negative = cytotoxic [6]: 0% [at 5.01 µM]
activity change, negative = cytotoxic [7]: 10.4% [at 5.01 µM]
activity change, negative = cytotoxic [9]: 0.623% [at 5.01 µM]
activity change, negative = cytotoxic [10]: 0% [at 5.01 µM]
activity change, negative = cytotoxic [8]: 17.6% [at 5.01 µM]
